# Assay results: PubChem BioAssay AID2685 (National Center for Advancing Translational Sciences (NCATS), 2010)
# The campaign covered roughly 320,000 compounds. About 2,100 (0.66%) were called active. Another 53% or so got no clear call; they are omitted. Calls come from the whole dose curve; as a rule, active = well fitted inhibition curve with a large enough effect in the signal ratio, with a control signal flat (not every such curve was filed as active); inconclusive = small, poorly fitted or top-dose-only effect, or effect the other way, or a change in a side signal; inactive = flat fitted curve, though single readings scatter; the % refers to the signal ratio. The full list was thinned out, with actives kept by preference.
# Assay: qHTS Assay for Lipid Storage Modulators in Drosophila S3 Cells;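 for cell number change: cells counted by Cell Tracker Red CMTPX staining in the red channel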; for lipid storage change, negative = inhibition: % is set by controls: 0 for no effect and ±100 for the full control effect
# Conditions: BODIPY lipid droplet fluorescence, 18-24 h, cells fed with added oleic acid; cell number change: measured here: cell count max response; series mostly up to 46.1 µM; lipid storage change, negative = inhibition: at the top concentration
# Method in brief: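 Drosophila S3 cells loaded with oleic acid (400 uM, as added) and compounds at several concentrations; lipid droplets imaged by 488-nm laser-scanning cytometry, 500–530 nm intensity and object ratio to cell channel. Percent activity normalized to 20 uM Triacsin C.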
# Potency is the fitted concentration of half-maximal effect.
Structure (SMILES),"lipid storage change, negative = inhibition",cell number change [%],outcome,Potency
COc1ccc(S(=O)(=O)N(C)c2ccc(C(=O)N3CCCC3)cc2)cc1,14.8% (inactive),18.3,,
O=C(CSc1ccc2ccccc2n1)NCc1ccc2c(c1)OCO2,19.1% (inactive),26.9,,
Cc1ccc(NC(=O)c2sc3nc4c(c(-c5ccco5)c3c2N)CCC4)cc1,,-11.1,inactive,
Cc1onc(-c2ccccc2)c1C(N)=O,,,inactive,
O=C(Cn1c(-c2ccccc2)c[n+]2ccsc12)c1ccc(Br)cc1,,,inactive,
CCOc1ccc(C(=O)COC(=O)c2nn(CC)c(=O)c3ccccc23)cc1,-1.33% (inactive),18.9,,
CCCCC(C)(O)C/C=C/[C@H]1[C@H](O)CC(=O)[C@@H]1CCCCCCC(=O)OC (some centres undefined),,-1.2,,23.1 µM (active)
COc1ccc(Nc2nnc(-c3ccc(O)cc3)c3ccccc23)cc1,,,inactive,
COc1cc(C(=O)O)ccc1OCC(=O)N1CCOCC1,-14.9% (inactive),-12,,
O=c1c2[nH]c3ccc(F)cc3c2ncn1Cc1ccncc1,4.58% (inactive),1.6,,
NS(=O)(=O)c1ccc(CCNC(=O)C(=O)NCC2OCCN2S(=O)(=O)c2ccc(Cl)cc2)cc1 (centres undefined),,-8.07,inactive,
O=C(O)C(CCCCN1C(=O)c2ccccc2C1=O)N1C(=O)c2ccccc2C1=O (centres undefined),,-7.36,,29.1 µM (active)
COc1cc2c(cc1OC)C(=O)N1[C@H]3c4cc(Cl)ccc4OC[C@@H]3[C@H](c3ccccc3)[C@]1(C)C(=O)N2,,-5.54,,2.06 µM (active)
Cc1ccc2c(c1)/C(=C/c1ccc(F)cc1)C(=O)N2,22% (inactive),18,,
Cc1ccnc(NC(=O)/C=C/c2cccs2)c1,-0.722% (inactive),-3.66,,
O=C(CSc1nnnn1-c1ccccc1)N1N=CCC1c1ccccc1 (centres undefined),5.81% (inactive),-5.17,,
Cc1cc2nnc(SCC(=O)Nc3cccc(S(=O)(=O)N4CCOCC4)c3)n2c2ccccc12,2.35% (inactive),5.18,,
CCCn1c(=O)c2sccc2n2c(CCCC(=O)NCC3CCCO3)nnc12 (centres undefined),,-21.7,,20.6 µM (active)
Cc1ccc(OCc2nc(C#N)c(N3CCCCC3)o2)cc1,11.6% (inactive),15.9,,
Cc1ccc(S(=O)(=O)NCc2ccccc2)cc1C(=O)N1CCCCCCC1,-14.6% (inactive),-10.2,,
CN(Cc1c(C(=O)N/N=C/c2ccccc2)nnn1-c1nonc1N)c1ccccc1,,-11.2,,4.61 µM (active)

Structure (SMILES),"lipid storage change, negative = inhibition",cell number change [%],outcome,Potency
CC12C(=O)N(NC(=O)c3ccncc3)C(=O)C1C1C=CC2C1 (centres undefined),9.21% (inactive),6.42,,
COc1ccc(-c2cc(CNC(=O)CCl)on2)cc1,3.41% (inactive),8.76,,
O=C(CN1C(=O)COc2ccccc21)N1CCOCC1,,,inactive,
Nc1c(Cl)cc(C2=NCCn3c2c2ccc([N+](=O)[O-])cc2[n+]3[O-])cc1Cl,,-13.5,inactive,
CCOC(=O)Cc1nnc(NC(=O)CSc2ccc(C)cc2)s1,,10.4,inactive,
Cc1cc(C)n2nc(C(=O)Nc3ccc(S(=O)(=O)N(C)C)cc3)nc2n1,-29.8% (inactive),-26.7,,
COc1ccccc1C(=O)NCCC(=O)NCC1COc2ccccc2O1 (centres undefined),,-11.7,,20.6 µM (active)
O=C(Sc1ccccc1)c1cccc(Cn2cc(C(F)(F)F)ccc2=O)c1,2.79% (inactive),1.6,,
O=C(NC1CCCc2ccccc21)c1ccccc1 (centres undefined),,96.9,inactive,
O=C1OCc2cc(-n3cccc3)ccc21,6.05% (inactive),-1.52,,
CS(=O)(=O)NCc1ccc(C(=O)NC2CCCCC2)cc1,,,inactive,
Cc1ccc(N=Nc2ccc(O)c3ncccc23)cc1,,-11.6,inactive,
COc1cc2c(cc1NC(=O)c1cccnc1)CCCC2,,-6.97,inactive,
CCC(c1nnnn1Cc1ccco1)N1CCC(C(N)=O)CC1 (centres undefined),,-7.68,,5.8 µM (active)
Cc1c(OC(C)C(=O)NCC(O)c2ccccc2)ccc2c3c(c(=O)oc12)CCCC3 (centres undefined),,9.43,,29.1 µM (active)
CS(=O)(=O)N1CCC(C(=O)NCC2CCCO2)CC1 (centres undefined),,-2.74,,2.31 µM (active)
O=C(Nc1ccc(F)cc1)c1cccc(C(=O)Nc2ccc(F)cc2)c1,,22.5,,0.231 µM (active)
CCOc1ccccc1C(=O)N[C@H](C(=O)OCc1cc(=O)oc2cc(C)ccc12)C(C)C,21.6% (inactive),1.89,,
O=C(NC1CCS(=O)(=O)C1)c1cccc(Br)c1 (centres undefined),-8.87% (inactive),-19.9,,
CC(C)OP(=O)(OC(C)C)C(Nc1ccc(C(=O)O)cc1)c1ccccc1 (centres undefined),-19.3% (inactive),-10.6,,
CCOc1ccc(CCNC(=O)c2ccc(=O)[nH]c2)cc1OCC,2.9% (inactive),0.381,,

Structure (SMILES),"lipid storage change, negative = inhibition",cell number change [%],outcome,Potency
COc1ccc(CNc2oc(-c3cccc4ccccc34)nc2C#N)cc1,-4.38% (inactive),-5.87,,
CSc1nc(C)c(Cl)c(C)c1C#N,10.8% (inactive),-6.02,,
Cc1ccc2nc(SCC(=O)N(C)C3CCS(=O)(=O)C3)[nH]c2c1 (centres undefined),,7.53,,1.16 µM (active)
CN(c1ccccc1)S(=O)(=O)c1ccc(C(=O)NCc2cccs2)cc1,-14.7% (inactive),,,
O=C(Nn1cnc2ccccc2c1=O)c1ccccc1F,-8.71% (inactive),-5,,
O=C1CCCC(=O)N1c1ccc(N2CCN(c3ccccc3)CC2)c([N+](=O)[O-])c1,6.96% (inactive),-1.18,,
COc1ccccc1N1CCN(CC(C)N(C(=O)C2CCCCC2)c2ccccn2)CC1 (centres undefined),12.2% (inactive),9.42,,
CCc1[nH]nc(C(=O)N2CCCC(Nc3cccc(F)c3)C2)c1C (centres undefined),22.4% (inactive),0.697,,
CCN(CC)CCCn1c(=S)[nH]c2cc(C(=O)OC)ccc2c1=O,,12.4,,3.66 µM (active)
Cn1c(NC(=O)/C=C\c2ccccc2)cc(=O)n(C)c1=O,2.84% (inactive),-2.62,,
COc1ccc(OC)c(-c2cc(C(=O)N3CCN(c4ncccn4)CC3)c3ccccc3n2)c1,-3.95% (inactive),-4.49,,
O=C1c2ccccc2NC(c2cccc([N+](=O)[O-])c2)N1O (centres undefined),-0.341% (inactive),5.94,,
COc1ccc(-c2c3c(=O)n(C)c(=O)n(C)c3cn2-c2ccccc2O)cc1,-3.76% (inactive),9.81,,
Cc1ccc(OCC(=O)n2cnnc2N)c(C)c1,16.4% (inactive),-14.9,,
CCOC(=O)c1c(NC(=O)COC(=O)c2cc(OC)c(OC)cc2[N+](=O)[O-])sc(C)c1CC,7.82% (inactive),-0.918,,
CCC(=O)Nc1ccc2c(c1)ncn2-c1ccc(C)cc1,-1.57% (inactive),19.8,,
CCN(CC)C(=O)c1cccc(NC(=O)CC23CC4CC(CC(C4)C2)C3)c1,,17.9,,0.231 µM (active)
CCOc1ccc(Br)cc1S(=O)(=O)NCc1ccncc1,15.6% (inactive),3.33,,
Cc1oc(/N=C/c2ccccc2)c(C#N)c1C,9.49% (inactive),0.993,,
CCOC(=O)N1CCN(C(=O)CN(c2ccccc2OC)S(=O)(=O)c2ccc(C)cc2)CC1,,,inactive,
CCC(C(=O)NCc1ccco1)N(C(=O)CNS(=O)(=O)c1ccc(C)cc1)c1ccccc1OC (centres undefined),6.8% (inactive),-11.8,,
